Inhibition data for 59 compounds are collected here from PubChem BioAssay AID449762 (Southern Research Specialized Biocontainment Screening …, 2010).

About 1,900 (0.58%) of roughly 330,000 compounds were called active. Inconclusive results (about 4%) are left out. These entries were drawn from the full list. Results with a measured potency or affinity are listed apart. Values without a mark were called inactive. Rule as the data show it: inconclusive = inhibition above about 70% without an active follow-up result; inactive = below that.

The assay can be described thus: M. tuberculosis growth inhibition, HTS (AID 449762).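 Also: bacterial growth assessed after seven days of incubation.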 The conditions noted are these: M. tuberculosis H37Rv growth inhibition, 7H9 media; at 25 µM; hits give high values.
Regarding `Cc1cc(=O)oc2cc(OCC(=O)N3CCCC3)ccc12`, the inhibition was -4.87%. To `COc1ccccc1CCC(=O)NNC(=O)c1cccs1` belongs -0.29%; to `CCCCCCCCCCOC(=O)Cn1c(COc2ccccc2OC)[n+](C)c2ccccc21`, 54.7%. To `CCCCCCCCCCOC(=O)Cn1c(COc2ccccc2)[n+](C)c2ccccc21` belongs 49.6%.

As for `COc1ccc([C@H]2CC(=O)C=C(c3ccc(Br)c4ccccc34)C2)cc1`, the inhibition was 67.8%. To `COc1ccc([C@H]2CC(=O)C=C(c3cc4ccccc4c4ccccc34)C2)cc1` belongs -1.17%. Turning to `COc1ccc(-c2[nH]ncc2CN2CCCOc3c(cccc3OC)C2)c(OC)c1`, the inhibition was 9.33%. To `O=C1CCCN1CCC(=O)N1CCCC(Nc2ccc(F)cc2)C1` (centres undefined) belongs -9.8%; to `OC(CN1CCN(c2ccccc2Cl)CC1)c1ccccc1` (centres undefined), 2.61%. For the compound `CC(=O)Nc1ccc(NC(=O)C/C(C)=N/NC(N)=S)cc1`, the inhibition was 3.29%. As for `C/C(CC(=O)Nc1cc(Cl)ccc1C)=N\NC(N)=O`, the inhibition was 4.8%. To `COc1ccc(C2(c3ccc(OC)cc3)NC(=O)N(CC(=O)Nc3ccc(C(=O)N(C)C)cc3)C2=O)cc1` belongs -1.84%.

With `CCN=c1scc(-c2ccco2)n1/N=C/c1ccc(O)cc1`, the inhibition is 28.5%. To `CC(C)N=c1scc(-c2ccco2)n1/N=C/c1ccc(O)c(O)c1` belongs 9.93%. `COc1ccc(S(=O)(=O)Nc2ccccc2N2CCOCC2)cc1OC`: the inhibition is 3.88%. To `CC(Nc1cc(C)cc(C)c1)=[N+](C)CCNS(=O)(=O)c1ccc(Cl)cc1` belongs -13.9%.

For `Cc1ccc(-c2nsc3c(N4CCC(C(N)=O)CC4)ncnc23)cc1`, the inhibition is -5.48%. To `O=c1c(C=NCc2ccccc2)c(NCc2ccccc2)nc2ccccn12` belongs 11.6%; to `COC(=O)CSc1nc2ccccc2o1`, 20%. To `COc1ccc(C(=O)N/C(N)=N/c2nc3ccccc3o2)cc1` belongs 43%; to `O=C(O)c1ccc(NS(=O)(=O)c2ccc3c(c2)OCCCO3)cc1`, 5.48%; to `COc1ccc(N(CC(=O)NC2CCCCCC2)S(=O)(=O)c2ccccc2)cc1Cl`, 11.1%. To `O=[N+]([O-])c1ccc(Cl)c(-c2ccc(/C=N/n3cnnc3)o2)c1` belongs -1.71%. For `O=[N+]([O-])c1cc(-c2ccc(/C=N/n3cnnc3)o2)ccc1Cl`, the inhibition was 16.1%. On to `C/C=C1\COC(C(=O)NCCCN2CCCC2=O)(C(F)(F)F)C=C1C=C(C)C` (centres undefined), for which the inhibition was 2.64%. As to `NC(=O)CSC1=Nc2ccccc2C2=NC(c3ccccc3)C(=O)N12` (centres undefined), the inhibition was 4.02%.

Regarding `CN(C(=O)CSC1=Nc2ccccc2C2=NC(c3ccccc3)C(=O)N12)C1CCCCC1` (centres undefined), the inhibition was -5.75%.

As for `CCOC(=O)Cn1c(-c2ccccc2)cc(SC)c(C#N)c1=O`, the inhibition was 13.1%. Consider `CCn1c(-c2ccccc2)ccc(C#N)c1=O`, for which the inhibition is -2.43%. Take `NC(=O)Cn1nc(-c2ccccc2)nc1-c1ccccc1`: the inhibition is -2.98%. On to `CCOC(=O)Cn1nnc(-c2ccccc2)n1`, for which the inhibition is -9.53%. `COc1cc2cnc(-c3ccccc3)cc2cc1OC`: the inhibition is 61.6%.

On to `CN(C)/C=N/NC(=O)c1ccc(Cl)cc1`, for which the inhibition was -3.16%. For `O=C(CCCCCn1nnc2ccccc2c1=O)Nc1ccccc1F`, the inhibition was -1.21%. To `COc1ccc(CNC(=O)CN(Cc2ccc(Cl)cc2)S(=O)(=O)c2ccccc2)cc1` belongs -11.8%. Take `CC(=O)Nc1cc(-c2nn(C)c(=O)c3ccccc23)ccc1N1CCCCC1`: the inhibition is 5.24%.

Regarding `CCC(=O)Nc1cc(-c2nn(C)c(=O)c3ccccc23)ccc1N1CCCCC1`, the inhibition was -0.54%. To `CC(=Nc1ccc2c(c1)CCC2)c1c(O)n(-c2ccccc2)c(=O)[nH]c1=O` belongs 0.86%. `Cc1cccc(CS(=O)(=O)Cc2ccc(C(=O)NCCCN3CCOCC3)o2)c1`: the inhibition is -7.1%. To `COc1cc(Cl)c(C)cc1NC(=O)COC(=O)C(NS(=O)(=O)c1ccc(Cl)cc1)C(C)O` (centres undefined) belongs -9.26%. To `Cc1ccc(NC(=O)COC(=O)C(NS(=O)(=O)c2ccc(Cl)cc2)C(C)O)cc1` (centres undefined) belongs -2.52%; to `OCC(CBr)(CBr)CBr`, -6.91%; to `CCC1=NC(c2ccc(OC)cc2)N(O)C1(C)C` (centres undefined), -1.62%. On to `CC(O)(CS(=O)(=O)Cc1ccccc1)C(=O)Nc1cccc(C(F)(F)F)c1` (centres undefined), for which the inhibition was 8.28%. To `C(=N\Nc1nc(Nc2ccccc2)nc(N2CCOCC2)n1)/c1c[nH]c2ccccc12` belongs 41.1%. For `Cc1[nH]c2ccccc2c1/C=N/Nc1nc(Nc2ccc(F)cc2)nc(N2CCOCC2)n1`, the inhibition is 62.1%. On to `O=c1[nH]c(C2CCN(S(=O)(=O)c3ccc4c(c3)OCCO4)CC2)nc2c1nnn2Cc1ccc(F)cc1`, for which the inhibition was 37.9%. To `Cc1ccc(C)c(S(=O)(=O)N2CCC(c3nc4c(nnn4Cc4ccc(F)cc4)c(=O)[nH]3)CC2)c1` belongs 7.99%; to `Cn1c(CC(=O)Nc2ccc(F)cc2)c(Sc2ccccc2)c2ccccc21`, 3.85%; to `NC(=O)C1CCCN(C(=S)NCc2ccc3c(c2)OCO3)C1` (centres undefined), -1.44%. To `CCOc1cc(/C=C/C(=O)OCC(=O)NCC2CCCO2)cc(Cl)c1OC` (centres undefined) belongs 1.07%; to `O=C(c1ccc(Cl)cc1)N1CCCC(c2ccccc2)=N1`, 2.03%.

On to `O=C(C1CC1)N1N=C(c2ccc(Cl)cc2)CC1(O)C(F)(F)F` (centres undefined), for which the inhibition was 49%. To `CCN(CCO)C(=S)Nc1cc(S(=O)(=O)N(C)C)ccc1C` belongs -0.4%; to `CCOC(=O)c1c(C)[nH]c(C(=O)N2CCN(c3ccc(OC)cc3)CC2)c1C`, 53.5%. To `CCOC(=O)c1[nH]c(C)c(C(=O)N2CCN(c3ccc(OC)cc3)CC2)c1C` belongs -0.98%; to `C[C@H](CO)N1C[C@H](C)[C@H](CN(C)Cc2ccncc2)Oc2ccc(NC(=O)Nc3ccc(C(F)(F)F)cc3)cc2CC1=O`, 62.2%; to `C=CCNC(=O)c1ccc(-c2nc(-c3ccccc3)cs2)cc1`, 1.66%.

On to `CN(C)CCCNC(=O)c1ccc(-c2ccccc2)cc1`, for which the inhibition was -5.39%.

By inhibition is commonly meant the drop in the measured response relative to a control, in per cent.
